{"source": "PubChem BioAssay", "key": {"[1]": {"target": "Protein phosphatase methylesterase 1 (Homo sapiens) (UniProt Q9Y570)", "sequence (Q9Y570 whole entry, looked up)": "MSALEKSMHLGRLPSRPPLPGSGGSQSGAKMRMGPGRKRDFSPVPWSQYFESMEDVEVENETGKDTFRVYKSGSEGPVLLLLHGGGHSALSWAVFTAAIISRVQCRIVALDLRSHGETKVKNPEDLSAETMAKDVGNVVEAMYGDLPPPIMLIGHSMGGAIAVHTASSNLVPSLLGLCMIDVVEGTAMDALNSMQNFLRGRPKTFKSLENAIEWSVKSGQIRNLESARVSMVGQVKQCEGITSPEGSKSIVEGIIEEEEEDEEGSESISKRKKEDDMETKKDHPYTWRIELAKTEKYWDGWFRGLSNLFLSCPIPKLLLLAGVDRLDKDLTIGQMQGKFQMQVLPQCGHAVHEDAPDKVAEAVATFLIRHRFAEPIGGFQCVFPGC", "experiment": "human PME-1 methylesterase inhibition confirmation – biochemical, fluorescence polarization, FP-Rh probe, triplicate (AID 2171);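 also: 0% = enzyme with DMSO and 100% = wells lacking PME-1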", "details": "recombinant PME-1, FP-Rh probe fluorescence polarization; at 5.9 µM; stronger effect = higher value"}, "[2]": {"target": "Bcl-2-like protein 1 (Homo sapiens) (UniProt Q07817)", "sequence (Q07817 whole entry, looked up)": "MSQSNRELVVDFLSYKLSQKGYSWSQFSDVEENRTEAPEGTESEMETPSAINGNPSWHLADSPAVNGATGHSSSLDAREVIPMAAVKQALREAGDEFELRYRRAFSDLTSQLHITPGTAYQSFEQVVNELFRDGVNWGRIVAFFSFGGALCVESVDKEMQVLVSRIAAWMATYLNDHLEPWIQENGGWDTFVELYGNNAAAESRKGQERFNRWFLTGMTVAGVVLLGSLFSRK", "experiment": "Bcl-xL BH3-peptide displacement, hit confirmation – biochemical, fluorescence polarization, counter-screen for MCL1 inhibitor project (AID 2166;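 active = inhibition above a cutoff equal to the mean inhibition of all tested compounds plus 3 SD, cut at about 30% in these data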)", "details": "GST-Bcl-xL / FITC-Bim BH3 peptide FP binding; at 10.9 µM; stronger effect = higher value"}, "[3]": {"target": "Induced myeloid leukemia cell differentiation protein Mcl-1 (Homo sapiens) (UniProt Q07820)", "experiment": "MCL1-BIM peptide interaction disruptors – biochemical, fluorescence polarization, triplicate, confirmation (AID 2168;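 active = inhibition above the average of all tested compounds plus 3 SD, cut at about 40% in these data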;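 also: 0% = DMSO wells and 100% = unlabeled Bim-BH3 control peptide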)", "details": "GST-MCL1 / FITC-Bim-BH3 fluorescence polarization; at 10.9 µM; stronger effect = higher value"}, "[4]": {"target": "Platelet-activating factor acetylhydrolase (Homo sapiens) (UniProt Q13093)", "experiment": "inhibition of plasma PAF acetylhydrolase – biochemical, fluorescence polarization, human, confirmation (AID 463230;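 active = mean inhibition of the triplicate above the hit cutoff set for the earlier primary screen, cut at about 25% in these data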;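 also: 0% = enzyme with DMSO and 100% = wells lacking pPAFAH enzyme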)", "details": "recombinant pPAFAH, FP-Rh probe fluorescence polarization; at 3.39 µM; stronger effect = higher value"}, "[5]": {"target": "Sphingosine 1-phosphate receptor 4 (Homo sapiens) (UniProt O95977)", "experiment": "blockers of human S1P4 signalling – cell-based, confirmation (AID 1524; in the data active = inhibition above about 30%)", "details": "S1P4-expressing cell line, antagonist mode, reporter read-out; at 4.98 µM; stronger effect = higher value"}, "[6]": {"target": "Sphingosine 1-phosphate receptor 1 (Homo sapiens) (UniProt P21453)", "experiment": "blockade of human S1P1 receptor – cell-based, counter-screen for S1P4 antagonist project (AID 1564; in the data active = inhibition above about 40%;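 also: receptor stimulated with S1P near its EC80; 0% = agonist stimulated wells and 100% = vehicle only wells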)", "details": "cell-based S1P1 antagonist counterscreen, at 4.98 µM, stronger effect = higher value"}, "[7]": {"experiment": "suppression of KLF5 promoter-driven luciferase – DLD-1 cells, luminescence, confirmation (AID 1834;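 active = inhibition above a set limit taken from the earlier primary screen, cut at about 63% in these data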;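 also: 0% = DMSO wells and 100% = LY294002 at 200 µM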)", "details": "DLD-1 KLF5 promoter firefly luciferase reporter, at 4 µM, stronger effect = higher value"}, "[8]": {"experiment": "IEC-6 intestinal cell killing – luminescence, triplicate, cytotoxicity control for KLF5 inhibitor project (AID 1905; in the data active = inhibition above about 23%;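 also: cells exposed to compounds for 48 hours before viability read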)", "details": "IEC-6 rat intestinal cells, viability luminescence; at 4 µM; stronger effect = higher value"}, "[9]": {"target": "Nuclear receptor coactivator 3 (Homo sapiens) (UniProt Q9Y6Q9)", "sequence (Q9Y6Q9 whole entry, looked up, the tested form may be a part)": "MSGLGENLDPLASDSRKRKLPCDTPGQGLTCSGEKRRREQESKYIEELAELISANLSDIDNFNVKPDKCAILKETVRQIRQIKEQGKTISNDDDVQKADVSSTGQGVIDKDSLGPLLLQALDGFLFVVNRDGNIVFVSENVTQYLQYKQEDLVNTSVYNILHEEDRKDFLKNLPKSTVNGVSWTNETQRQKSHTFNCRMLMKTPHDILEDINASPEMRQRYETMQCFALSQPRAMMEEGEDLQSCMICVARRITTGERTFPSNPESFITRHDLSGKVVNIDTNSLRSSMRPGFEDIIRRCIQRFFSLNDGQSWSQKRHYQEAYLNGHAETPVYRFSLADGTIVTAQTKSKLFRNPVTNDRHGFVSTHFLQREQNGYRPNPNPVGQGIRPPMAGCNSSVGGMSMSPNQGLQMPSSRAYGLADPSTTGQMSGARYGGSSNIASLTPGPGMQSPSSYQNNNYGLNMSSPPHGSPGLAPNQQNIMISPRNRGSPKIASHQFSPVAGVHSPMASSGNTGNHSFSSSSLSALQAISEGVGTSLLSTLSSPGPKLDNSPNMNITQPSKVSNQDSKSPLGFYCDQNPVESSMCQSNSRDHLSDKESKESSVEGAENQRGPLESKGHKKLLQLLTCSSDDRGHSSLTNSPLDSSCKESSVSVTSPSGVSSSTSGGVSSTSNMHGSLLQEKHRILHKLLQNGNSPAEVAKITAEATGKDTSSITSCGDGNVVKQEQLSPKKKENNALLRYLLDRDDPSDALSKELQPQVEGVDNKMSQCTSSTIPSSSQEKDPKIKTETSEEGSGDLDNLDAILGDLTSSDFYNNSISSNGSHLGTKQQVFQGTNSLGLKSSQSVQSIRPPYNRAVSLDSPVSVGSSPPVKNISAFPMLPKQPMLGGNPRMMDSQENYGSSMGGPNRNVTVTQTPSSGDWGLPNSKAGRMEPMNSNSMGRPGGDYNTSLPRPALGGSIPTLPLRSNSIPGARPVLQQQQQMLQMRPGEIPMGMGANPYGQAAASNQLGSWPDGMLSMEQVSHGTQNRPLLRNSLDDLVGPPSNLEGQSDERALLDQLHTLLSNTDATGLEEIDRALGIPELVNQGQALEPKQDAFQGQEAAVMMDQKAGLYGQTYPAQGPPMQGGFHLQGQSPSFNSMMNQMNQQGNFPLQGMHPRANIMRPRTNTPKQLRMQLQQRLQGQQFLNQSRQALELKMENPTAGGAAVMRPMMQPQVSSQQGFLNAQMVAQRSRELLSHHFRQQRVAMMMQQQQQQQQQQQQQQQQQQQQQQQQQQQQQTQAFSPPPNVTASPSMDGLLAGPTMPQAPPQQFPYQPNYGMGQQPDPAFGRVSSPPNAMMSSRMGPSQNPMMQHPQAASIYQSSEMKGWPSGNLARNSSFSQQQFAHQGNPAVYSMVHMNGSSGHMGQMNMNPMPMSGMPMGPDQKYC", "experiment": "NCOA3 GAL4-fusion reporter inhibition – cell-based, luminescence, quadruplicate, confirmation (AID 588792;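 active = mean inhibition over 43.08%, the solvent-only control mean plus 3 SD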;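 also: 0% = DMSO treated cells and 100% = gossypol at 36 µM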)", "details": "HEK293 GAL4-SRC3 luciferase reporter, at 3.6 µM, stronger effect = higher value"}, "[10]": {"system": "transactivating tegument protein VP16 (Human herpesvirus 1), Gal4-VP16 luciferase reporter", "experiment": "repression of VP16-driven luciferase reporter – cell-based, luminescence, high throughput, counter-screen for SRC3 inhibitor project (AID 588794; in the data active = inhibition above about 30%)", "details": "mammalian cells, at 3.6 µM, stronger effect = higher value"}, "[11]": {"target": "Nuclear receptor coactivator 1 (Homo sapiens) (UniProt Q15788)", "sequence (Q15788 whole entry, looked up, the tested form may be a part)": "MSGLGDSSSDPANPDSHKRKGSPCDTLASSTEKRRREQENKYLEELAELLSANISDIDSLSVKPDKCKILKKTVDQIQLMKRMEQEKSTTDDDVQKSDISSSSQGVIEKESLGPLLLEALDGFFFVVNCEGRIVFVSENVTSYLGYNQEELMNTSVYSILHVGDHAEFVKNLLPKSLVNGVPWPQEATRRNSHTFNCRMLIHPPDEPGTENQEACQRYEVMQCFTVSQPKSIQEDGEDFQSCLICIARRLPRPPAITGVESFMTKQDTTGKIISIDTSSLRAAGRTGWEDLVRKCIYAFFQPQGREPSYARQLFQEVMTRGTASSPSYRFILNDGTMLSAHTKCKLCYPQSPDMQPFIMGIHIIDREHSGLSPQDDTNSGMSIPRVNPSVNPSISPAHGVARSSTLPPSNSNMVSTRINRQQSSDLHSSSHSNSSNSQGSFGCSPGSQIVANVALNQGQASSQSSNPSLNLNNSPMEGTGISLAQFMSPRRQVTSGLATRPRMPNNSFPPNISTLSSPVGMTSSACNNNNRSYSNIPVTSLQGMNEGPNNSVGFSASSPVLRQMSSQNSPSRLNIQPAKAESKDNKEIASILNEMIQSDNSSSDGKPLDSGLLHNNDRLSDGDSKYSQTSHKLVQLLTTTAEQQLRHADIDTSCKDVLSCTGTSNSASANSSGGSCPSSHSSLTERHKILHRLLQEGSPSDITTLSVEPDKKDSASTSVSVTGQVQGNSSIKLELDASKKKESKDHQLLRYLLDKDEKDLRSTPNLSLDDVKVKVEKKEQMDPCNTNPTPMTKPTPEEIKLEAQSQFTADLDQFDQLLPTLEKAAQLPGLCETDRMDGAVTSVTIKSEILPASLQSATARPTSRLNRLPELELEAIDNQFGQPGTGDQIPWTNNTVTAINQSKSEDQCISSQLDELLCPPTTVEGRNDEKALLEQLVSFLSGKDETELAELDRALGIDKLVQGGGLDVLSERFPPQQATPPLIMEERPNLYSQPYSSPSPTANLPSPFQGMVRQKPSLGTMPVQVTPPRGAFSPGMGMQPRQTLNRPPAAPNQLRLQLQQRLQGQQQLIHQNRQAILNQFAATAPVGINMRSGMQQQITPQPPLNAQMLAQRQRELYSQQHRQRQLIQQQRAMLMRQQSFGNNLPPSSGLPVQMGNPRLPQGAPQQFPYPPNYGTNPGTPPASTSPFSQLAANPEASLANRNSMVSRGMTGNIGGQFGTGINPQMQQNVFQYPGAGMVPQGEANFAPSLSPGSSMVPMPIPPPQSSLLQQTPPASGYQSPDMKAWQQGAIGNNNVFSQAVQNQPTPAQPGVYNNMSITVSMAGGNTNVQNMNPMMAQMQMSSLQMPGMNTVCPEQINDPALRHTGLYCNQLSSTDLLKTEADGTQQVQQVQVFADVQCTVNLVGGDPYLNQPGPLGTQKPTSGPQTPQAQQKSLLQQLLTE", "experiment": "NCOA1 GAL4-fusion reporter inhibition – cell-based, luminescence, quadruplicate, confirmation (AID 588820;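 active = mean inhibition above 46.68%, the untreated control wells mean plus 3 SD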;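 also: 0% = DMSO wells and 100% = gossypol 36 µM treated wells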)", "details": "HEK293 GAL4-SRC1 luciferase reporter, at 3.6 µM, stronger effect = higher value"}, "[12]": {"experiment": "repression of VP16-driven luciferase reporter – cell-based, luminescence, high throughput, counter-screen for SRC1 inhibitor project (AID 588824; in the data active = inhibition above about 25%)", "details": "cell-based VP16 transactivation luciferase luminescence; at 3.6 µM; stronger effect = higher value"}, "[13]": {"target": "Photoreceptor-specific nuclear receptor (Homo sapiens) (UniProt Q9Y5X4)", "sequence (Q9Y5X4 whole entry, looked up)": "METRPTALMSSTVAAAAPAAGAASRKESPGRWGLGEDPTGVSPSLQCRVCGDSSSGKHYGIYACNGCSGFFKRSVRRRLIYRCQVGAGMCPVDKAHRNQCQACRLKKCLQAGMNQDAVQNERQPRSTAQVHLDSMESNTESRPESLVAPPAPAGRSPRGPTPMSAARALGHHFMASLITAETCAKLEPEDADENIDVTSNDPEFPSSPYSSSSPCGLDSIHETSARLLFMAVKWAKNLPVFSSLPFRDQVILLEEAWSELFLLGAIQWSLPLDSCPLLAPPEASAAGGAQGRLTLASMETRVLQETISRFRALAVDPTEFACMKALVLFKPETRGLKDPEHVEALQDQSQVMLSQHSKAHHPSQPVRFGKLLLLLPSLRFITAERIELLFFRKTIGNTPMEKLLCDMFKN", "experiment": "retest of NR2E3-NCOR disrupting agonists – cell-based, luminescence, CHO-S two-hybrid, confirmation (AID 624378;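 active = average inhibition above a cutoff equal to the mean inhibition of all tested compounds plus one SD, cut at about 70% in these data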;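 also: 0% = DMSO in NR2E3 cells and 100% = DMSO in cells lacking NR2E3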)", "details": "CHO-S mammalian two-hybrid NR2E3-NCOR, luciferase luminescence; at 3.98 µM; stronger effect = higher value"}, "[14]": {"experiment": "nonselective effects on VP16 transactivation – cell-based, luminescence, CHO-S, high throughput, counter-screen for NR2E3 agonist project, confirmation (AID 624379;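 active = mean inhibition above a cutoff equal to the average over all tested compounds plus one standard deviation, cut at about 70% in these data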;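 also: 0% = DMSO with VP16-transfected cells and 100% = DMSO with cells lacking VP16; higher means less reporter light so more repression of VP16 activity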)", "details": "CHO-S GAL4-VP16 luciferase reporter, at 3.98 µM, stronger effect = higher value"}, "[15]": {"experiment": "StAR promoter reporter inhibitors, counter-screen for LRH-1 inverse agonist project, cell-based, luminescence, high throughput (AID 651611; in the data active = inhibition above about 28%)", "details": "StAR promoter luciferase reporter counterscreen, at 3.6 µM, stronger effect = higher value"}, "[16]": {"target": "Nuclear receptor subfamily 5 group A member 2 (Homo sapiens) (UniProt O00482)", "experiment": "NR5A2 activity suppression in reporter cells – cell-based, luminescence, confirmation (AID 651613; in the data active = inhibition above about 42%;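 also: HEK293T cells co-transfected with LRH-1 and StAR promoter luciferase reporter; 0% = vehicle wells and 100% = parental cells lacking receptor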)", "details": "cell-based LRH-1 luciferase reporter, inverse agonism; at 3.6 µM; stronger effect = higher value"}, "[17]": {"target": "Steroidogenic factor 1 (Homo sapiens) (UniProt Q13285)", "experiment": "inverse agonism at SF1 nuclear receptor – cell-based, luminescence, high throughput, counter-screen for LRH-1 inverse agonist project (AID 651614; in the data active = inhibition above about 44%;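 also: cells cotransfected with StAR promoter reporter and SF1 expression vector; 0% = vehicle on cells with receptor and 100% = vehicle on cells lacking receptor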)", "details": "cell-based SF1 luciferase reporter, at 3.6 µM, stronger effect = higher value"}, "[18]": {"experiment": "compounds suppressing VP16-driven luciferase signal – cell-based, luminescence, high throughput, counter-screen for LRH-1 inverse agonist project (AID 651615; in the data active = inhibition above about 33%)", "details": "Gal4-VP16 luciferase reporter cells, at 3.6 µM, stronger effect = higher value"}, "[19]": {"experiment": "VP16-driven transactivation reporter suppression – cell-based, luminescence, HEK293, counter-screen for COUP-TFII antagonist project (AID 687007; in the data active = inhibition above about 13%)", "details": "HEK293 Gal4-VP16 luciferase reporter, at 8.5 µM, stronger effect = higher value"}, "[20]": {"target": "COUP transcription factor 2 (Homo sapiens) (UniProt P24468)", "experiment": "retest of COUP-TFII reporter suppressors – cell-based, luciferase reporter, HEK293, triplicate, confirmation (AID 687008;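 active = mean inhibition over three repeats above a set limit taken from the earlier primary screen, cut at about 38% in these data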;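 also: 100% = cells given the luciferase reporter alone without the COUP-TF2 vector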)", "details": "HEK293 NGFI-A luciferase reporter, luminescence; at 8.5 µM; stronger effect = higher value"}, "[21]": {"target": "Peroxisome proliferator-activated receptor gamma (Homo sapiens) (UniProt P37231)", "sequence (P37231 whole entry, looked up)": "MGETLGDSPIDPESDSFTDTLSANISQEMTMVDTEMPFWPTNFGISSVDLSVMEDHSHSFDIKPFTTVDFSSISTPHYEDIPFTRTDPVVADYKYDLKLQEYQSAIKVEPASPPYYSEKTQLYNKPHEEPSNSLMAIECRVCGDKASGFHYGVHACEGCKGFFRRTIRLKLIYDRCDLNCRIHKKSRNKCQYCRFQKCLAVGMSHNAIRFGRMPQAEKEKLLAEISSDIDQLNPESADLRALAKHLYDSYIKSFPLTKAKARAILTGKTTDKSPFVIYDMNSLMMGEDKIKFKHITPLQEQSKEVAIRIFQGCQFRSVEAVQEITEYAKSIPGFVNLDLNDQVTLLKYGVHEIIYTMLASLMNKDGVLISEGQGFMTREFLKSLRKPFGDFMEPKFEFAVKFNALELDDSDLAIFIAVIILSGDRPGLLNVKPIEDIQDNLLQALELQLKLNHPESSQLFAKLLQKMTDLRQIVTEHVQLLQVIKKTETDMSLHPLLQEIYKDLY", "experiment": "retested PPARg-SRC-2 recruitment enhancers – biochemical, HTS, confirmation (AID 1297; in the data active = activation above about 22%;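 also: 0% = vehicle alone and 100% = reference agonist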)", "details": "biochemical SRC-2 recruitment by PPARgamma; at 8 µM; stronger effect = higher value"}, "[22]": {"target": "Peroxisome proliferator-activated receptor gamma (Homo sapiens) (UniProt P37231)", "experiment": "retest of SRC-1 recruitment enhancers for PPARgamma – biochemical, confirmation (AID 1300; in the data active = activation above about 20%;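 also: 0% = vehicle wells and 100% = reference agonist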)", "details": "PPARgamma–SRC-1 coactivator recruitment biochemical assay; at 8 µM; stronger effect = higher value"}, "[23]": {"target": "Peroxisome proliferator-activated receptor gamma (Homo sapiens) + Nuclear receptor coactivator 3 (Homo sapiens) (UniProt P37231+Q9Y6Q9)", "sequence (P37231 whole entry, looked up)": "as above", "sequence (Q9Y6Q9 whole entry, looked up)": "as the sequence (Q9Y6Q9 whole entry, looked up, the tested form may be a part) above", "experiment": "agonists promoting SRC-3 binding to PPARgamma – biochemical, confirmation (AID 1301; in the data active = activation above about 24%;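 also: 0% = vehicle wells and 100% = reference agonist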)", "details": "biochemical PPARgamma-SRC-3 coactivator recruitment, agonist mode; at 8 µM; stronger effect = higher value"}, "[24]": {"target": "(Lyso)-N-acylphosphatidylethanolamine lipase (Mus musculus) (UniProt Q8VD66)", "experiment": "mouse ABHD4 hydrolase blockers, triplicate – biochemical, fluorescence polarization, confirmation (AID 720658;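 active = mean inhibition across replicates above the hit cutoff set in the primary screen, cut at about 30% in these data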;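 also: 0% = wild-type ABHD4 with DMSO and 100% = catalytically dead S159A mutant with DMSO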)", "details": "purified mABHD4, FP-Rh probe fluorescence polarization; at 8.92 µM; stronger effect = higher value"}}, "note": "Unmarked numbers belong to inactive results. This is one part of the list. Activity calls are given as the source filed them.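 The calls were made as follows, unless noted: active = inhibition above the hit cutoff set in the earlier primary screen (cut at about 27% in these data); inactive = the rest.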", "data": [{"smiles": "CN(C)C1(c2nnnn2CCOC(=O)Nc2ccc(Cl)cc2)CCCCC1", "values": [{"measurement": "inhibition", "setting": "[1]", "value": 25, "unit": "%"}]}, {"smiles": "N#Cc1ccccc1Cn1cc(C(=O)C2CC2)c2ccccc21", "values": [{"measurement": "inhibition", "setting": "[1]", "value": "66.3% (active)"}]}, {"smiles": "O=C1NC(=O)N(c2ccccc2)C(=O)/C1=C/c1ccc([N+](=O)[O-])s1", "values": [{"measurement": "inhibition", "setting": "[2]", "value": "36.9% (active)"}, {"measurement": "inhibition", "setting": "[3]", "value": "66.3% (active)"}, {"measurement": "inhibition", "setting": "[4]", "value": "44% (active)"}]}, {"smiles": "CN(C)CC1Oc2ccccc2OC1(O)c1ccccc1", "note": "(stereo not given)", "values": [{"measurement": "inhibition", "setting": "[5]", "value": "100% (active)"}, {"measurement": "inhibition", "setting": "[6]", "value": 23.3, "unit": "%"}]}, {"smiles": "CCOC(=O)c1c(NS(=O)(=O)c2ccccc2)n(CCCOC)c2nc3ccccc3nc12", "values": [{"measurement": "inhibition", "setting": "[1]", "value": 0.94, "unit": "%"}]}, {"smiles": "CCCCCCCCCCCCn1ccc(=N)cc1", "values": [{"measurement": "inhibition", "setting": "[7]", "value": "62.6% (active)"}, {"measurement": "inhibition", "setting": "[8]", "value": "46.8% (active)"}, {"measurement": "inhibition", "setting": "[9]", "value": "67.6% (active)"}, {"measurement": "inhibition", "setting": "[10]", "value": "78.8% (active)"}, {"measurement": "inhibition", "setting": "[11]", "value": "53.8% (active)"}, {"measurement": "inhibition", "setting": "[12]", "value": "78.9% (active)"}, {"measurement": "inhibition", "setting": "[13]", "value": "99.7% (active)"}, {"measurement": "inhibition", "setting": "[14]", "value": "86.7% (active)"}, {"measurement": "inhibition", "setting": "[15]", "value": "74.4% (active)"}, {"measurement": "inhibition", "setting": "[16]", "value": "101% (active)"}, {"measurement": "inhibition", "setting": "[17]", "value": "92.7% (active)"}, {"measurement": "inhibition", "setting": "[18]", "value": "89.8% (active)"}, {"measurement": "inhibition", "setting": "[19]", "value": "14.2% (active)"}, {"measurement": "inhibition", "setting": "[20]", "value": "76.4% (active)"}]}, {"smiles": "COc1cc(-n2c(=S)[nH]c3ccc(C)cc3c2=O)c(Cl)cc1Cl", "values": [{"measurement": "activation", "setting": "[21]", "value": "24.6% (active)"}, {"measurement": "activation", "setting": "[22]", "value": 12.2, "unit": "%"}, {"measurement": "activation", "setting": "[23]", "value": 12.4, "unit": "%"}, {"measurement": "inhibition", "setting": "[24]", "value": "37.6% (active)"}]}, {"smiles": "Cc1ccc(S(=O)(=O)N2CCCCC2)cc1NC(=O)CN1CC=C(c2ccccc2)CC1", "values": [{"measurement": "inhibition", "setting": "[1]", "value": "85.5% (active)"}]}, {"smiles": "CSC1=NP(=S)(SC)N(C)c2nc3n(c21)CCC3", "note": "(stereo not given)", "values": [{"measurement": "activation", "setting": "[21]", "value": "51.6% (active)"}, {"measurement": "activation", "setting": "[22]", "value": "33.3% (active)"}, {"measurement": "activation", "setting": "[23]", "value": "35.7% (active)"}]}, {"smiles": "CC1Oc2cc3c(-c4c(O)cc(O)c5c(O)c6c(cc45)OC(C)C(C)C6=O)c(O)cc(O)c3c(O)c2C(=O)C1C", "note": "(stereo not given)", "values": [{"measurement": "inhibition", "setting": "[1]", "value": "53.6% (active)"}]}, {"smiles": "NP(=O)(OCCCCc1ccccc1)Oc1ccccc1Cl", "note": "(stereo not given)", "values": [{"measurement": "inhibition", "setting": "[1]", "value": "47.4% (active)"}]}, {"smiles": "NP(=O)(Oc1ccc(Cl)cc1)Oc1ccc(Cl)cc1", "values": [{"measurement": "inhibition", "setting": "[1]", "value": "63.4% (active)"}]}, {"smiles": "COc1cccc(N2C(=O)NC(=O)/C(=C\\c3cn(C)c4ccccc34)C2=O)c1", "values": [{"measurement": "inhibition", "setting": "[2]", "value": "189% (active)"}]}, {"smiles": "O=P(Oc1ccccc1)(Oc1ccccc1)C(O)c1ccc(Cl)cc1", "note": "(stereo not given)", "values": [{"measurement": "inhibition", "setting": "[1]", "value": "59.3% (active)"}]}]}
